An excerpt weighted towards active compounds, which were near 9.3% of everything screened.
ELG1 genotoxic = genotoxicity induction in ELG1-luciferase HEK293T cells; AID 504466; HEK293T ELG1-luciferase reporter, luminescence, 16 h; Potency, µM (highest dose often 46 µM), for inactives: top-dose activity change, positive = activation, most hits filed as activators; 1.3% of 330,000 active; also: % of control where 0% means no effect; nearly all actives have a fitted effect of over 60% in size
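ELG1-luciferase HEK293T cells, 2,000/well; compound pinned in; 16 hr, 37 °C, 5% CO2; ONE-Glo, 30 min RT; luminescence on CCD imager.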
NPC1 promoter act = NPC1 promoter activation; Huh7 NPC1 promoter luciferase reporter, 24 h; Potency, µM (top dose mostly 9.22 µM), without a hit: top-dose activation, hits mostly activators; 2.4% of 320,000 active; AID 485313; also: % of control where 0% means no effect; nearly all actives have a fitted effect of over 60% in size
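In 1536-well qHTS, Huh7 cells harboring an NPC1 promoter–luciferase construct received compound for 24 h; activation was quantified by luminescence following luciferase reagent addition.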
ELG1 repair inh = blocks ELG1-dependent DNA repair in HEK293T cells | HEK293T ELG1-luciferase reporter, luminescence, 16 h; DNA damage induced by 5-fluorouridine | Potency, µM (titrated, usually from 46.1 µM), without a hit: at the top dose activity change, negative = inhibition, usual class: inhibitors | 2.3% of 330,000 active; also: % is scaled to controls: 0 for no effect and ±100 for the full control effect; nearly all actives have a fitted effect of over 55% in size
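Overnight (16 hr) co-exposure of 2,000 cells/well to 5-fluorouridine and compound at 37 °C preceded detection. Luciferase was quantified via ONE-Glo luminescence; loss of signal denotes inhibition.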
FLuc counter = firefly luciferase modulation, counter-screen for miR-21 project; Potency, µM (highest dose often 57.5 µM), for the others: top-dose activity change, negative = inhibition, most hits filed as inhibitors; purified FLuc, Km substrates, luminescence inhibition; AID 588342; P08659; 6.9% of 360,000 active;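 also: plate controls were vehicle for no effect and reference inhibitor for full effect; nearly all actives have a fitted effect of over 55% in size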
Target sequence (P08659 whole entry, looked up): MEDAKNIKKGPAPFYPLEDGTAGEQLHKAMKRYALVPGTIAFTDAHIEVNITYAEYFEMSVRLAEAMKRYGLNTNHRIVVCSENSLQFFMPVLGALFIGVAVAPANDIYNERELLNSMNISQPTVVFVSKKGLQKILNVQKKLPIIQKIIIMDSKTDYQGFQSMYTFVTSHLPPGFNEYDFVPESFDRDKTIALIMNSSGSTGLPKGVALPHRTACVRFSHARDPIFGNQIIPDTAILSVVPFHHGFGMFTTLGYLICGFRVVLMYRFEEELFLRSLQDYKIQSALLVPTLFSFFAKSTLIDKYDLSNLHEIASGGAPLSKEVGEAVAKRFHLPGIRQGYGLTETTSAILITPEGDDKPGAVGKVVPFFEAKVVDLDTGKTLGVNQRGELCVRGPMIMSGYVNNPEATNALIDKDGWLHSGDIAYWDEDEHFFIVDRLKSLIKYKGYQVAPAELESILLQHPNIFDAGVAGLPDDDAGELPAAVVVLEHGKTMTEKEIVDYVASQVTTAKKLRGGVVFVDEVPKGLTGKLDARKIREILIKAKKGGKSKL
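Purified P. pyralis luciferase, 10 nM final, with Km-level 10 uM D-luciferin and 10 uM ATP in 50 mM Tris acetate pH 7.5, 10 mM Mg acetate, 0.01% Tween-20, 0.05% BSA; 6-point qHTS titration about 60 µM downward; luminescence read.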
SMN2 splice enh = SMN2 splice variant enhancement | HEK293 SMN2-luciferase splicing reporter, luminescence, 30-36 h | Potency, µM (top dose mostly 46.1 µM), inactives show at the top dose activity change, positive = activation, actives largely listed as activators | 2.8% of 210,000 active | AID 1458; also: % of control where 0% means no effect; nearly all actives have a fitted effect of over 55% in size
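qHTS luciferase splicing reporter: luminescence rises when SMN2 exon 7 is included in transfected HEK293 cells. Compound exposure lasted 30-36 h at 37C, with 4.5 mM final sodium butyrate as control, followed by a ONE-Glo read.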
Rab9 prom act = Rab9 promoter activation. 2.8% of 320,000 active. Potency, µM (titrated, usually from 9.22 µM), for inactives: top-dose activation, negative = inhibition, most hits filed as activators. Huh7 Rab9 promoter-luciferase reporter, luminescence, 24 h; also: % of control where 0% means no effect; nearly all actives have a fitted effect of over 60% in size
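Luciferase signal after 10 min detection reagent at ambient indicates Rab9 promoter upregulation; stably transfected Huh7 cells were treated 24 h with compound in DMSO at 37 °C, 5% CO2.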
The depositor's hits bear a star; ? = inconclusive; . = not tested or not shown; [ ] = another dose, or the depositor's remark. Calls follow the shape of the dose curve; as a rule, active = well fitted curve in the direction sought with a large enough effect; inconclusive = small, poorly fitted or top-dose-only effect, or another doubt; inactive = no such curve, though single readings can be large; an effect the other way counts as inactive or inconclusive. Potency is read from the fitted curve at half-maximal effect.

SMILES	ELG1 genotoxic	NPC1 promoter act	ELG1 repair inh	FLuc counter	SMN2 splice enh	Rab9 prom act
O=C(COc1ccc2ccccc2c1)Nc1cccnc1Cl	?	-3%	?	-18%	.	-2%
COc1cc(/C=C/C(=O)c2ccc3c(c2)OCCO3)cc(OC)c1OC	-6%	-15%	?	?	.	-14%
CCN(CC)C(=O)c1sc(NC(=O)c2cccc([N+](=O)[O-])c2)c(C#N)c1C	-9%	1%	-18%	24µM*	-95%	2%
COc1cc(NC(=O)CN2c3ccccc3CC2C)cc(OC)c1OC (centres undefined)	0%	-2%	16µM*	1%	8%	2%
CN1CC(=O)N/C1=N/C(=O)Nc1cccc(Cl)c1	.	?	.	.	6%	?
C/C(=C\C(=O)Nc1cc(C)on1)c1ccccc1	14%	29%	?	12µM*	?	27%
Cc1cc(C)c(NC(=O)CSc2nnc(-c3ccccn3)n2N)c(Cl)c1	-3%	-4%	-18%	5%	.	-3%
CN(C)CCCNC(NC(=O)c1cccs1)C(Cl)(Cl)Cl (centres undefined)	0%	1%	17%	1%	-6%	-5%
COc1ccccc1/C=C1\SC(=S)N(N2C(=O)CCCC2=O)C1=O	3%	4%	14%	?	4%	0%
O=C(N/N=C/c1cccc(OC(=O)c2ccccc2Cl)c1)c1cccnc1	18%	24%	?	24µM*	.	10%
CC(C)CC(=O)Nc1ccc2nn(-c3ccccc3)nc2c1	?	1.6µM*	?	2.7µM*	6.3µM*	1.6µM*
Cn1c(N)c(C(=O)COC(=O)CCOc2ccc(C(C)(C)C)cc2)c(=O)n(C)c1=O	4%	-3%	11%	21µM*	9%	8%
COc1cc(/C=N/NS(=O)(=O)c2ccc(C)cc2)ccc1OCc1cccc(C(=O)O)c1	20%	2µM*	?	0.43µM*	3.5µM*	0.89µM*
Cc1cnc(Nc2nc3ccccc3o2)nc1C(=O)Nc1cccc(C(F)(F)F)c1	?	-10%	?	0%	-28%	-16%
O=C(NC1CCCC1)c1ccc2nc[nH]c2c1	5%	-1%	6%	-1%	-1%	0%
COc1ccc2c(c1OC)C(=O)OC2Nc1nc(-c2cc3cc([N+](=O)[O-])ccc3oc2=O)cs1 (centres undefined)	2%	-1%	?	?	1%	-3%
O=Cc1c(-c2ccc(F)cc2)nc2ccccn12	3%	10%	?	-10%	-4%	14%
O=C1CC(N2CCN(c3ccc(F)cc3)CC2)C(=O)N1Cc1cccs1 (centres undefined)	-1%	0%	-6%	5%	6%	-2%
Cc1cc(-n2c(C)cc(C(=O)COc3cccnc3[N+](=O)[O-])c2C)no1	3%	6%	-2%	-7%	.	11%
COc1c(C(=O)Nc2nccs2)ccc2ccccc12	?	1.8µM*	?	3µM*	.	?
CSc1ccccc1OCc1cc(C(=O)N(C)Cc2ccc3nsnc3c2)no1	3.3µM*	0.63µM*	?	?	.	0.71µM*
Cc1nc(NC(=O)c2ccco2)sc1C(=O)O	4%	1%	3%	11µM*	.	0%
COCCn1c(-c2ccc(F)cc2)nc2cccnc21	0%	-1%	-22%	0%	.	-4%
Cc1ccc(C(=O)Nc2ccccc2N2CCCCC2)cc1[N+](=O)[O-]	-9%	0%	?	7%	-45%	0%
CN(C)S(=O)(=O)c1ccc(C(=O)Nc2nc3ccccc3[nH]2)cc1	?	?	?	?	11µM*	?
SMILES	ELG1 genotoxic	NPC1 promoter act	ELG1 repair inh	FLuc counter	SMN2 splice enh	Rab9 prom act
O=[N+]([O-])c1ccc(S(=O)(=O)N(CC(O)CN2CCCCC2)c2ccccc2)cc1 (centres undefined)	0%	-1%	-6%	3%	.	8%
O=C(CSc1ncnc2ccccc12)c1ccco1	?	3.2µM*	?	3µM*	.	3.2µM*
Cc1ccc(Nc2ncccc2C(N)=O)cc1	?	3.5µM*	?	?	11µM*	2.8µM*
CN/N=C(\Cc1nc2ccccc2[nH]1)c1ccc([N+](=O)[O-])cc1	13%	?	7%	17µM*	?	?
CCOC(=O)Cn1nnc(-c2ccc(S(C)(=O)=O)cc2)n1	0%	-2%	6%	0%	-10%	3%
NS(=O)(=O)c1ccc(CCNC(=O)c2ccncc2)cc1	1%	-3%	1%	2%	.	-7%
CCCCc1ccc(NC(=S)Nc2ccc(Nc3ccc(OC)cc3)cc2)cc1	-6%	0%	?	1%	-31%	-4%
COc1ccc2cc(-c3cc(C(=O)OCC(=O)NC4CCS(=O)(=O)C4)c4ccccc4n3)ccc2c1 (centres undefined)	?	0.63µM*	?	0.48µM*	1.1µM*	0.5µM*
N#CC(C(=O)CCN1C(=O)C2CC=CCC2C1=O)c1nc2ccccc2[nH]1 (centres undefined)	0%	0%	5%	-8%	27%	0%
Cc1ccc(OCCn2c(C3CC(=O)N(Cc4ccccc4)C3)nc3ccccc32)cc1 (centres undefined)	-24%	-10%	15µM*	0%	-23%	2%
Cc1ccc2oc(-c3cccc(NC(=S)NC(=O)c4cccs4)c3)nc2c1	?	24%	?	11µM*	1%[1.84 µM]	22%
COc1cccc(NC(=O)C2CCCN(S(=O)(=O)c3c(C)nn(C)c3C)C2)c1 (centres undefined)	.	.	.	-5%	-12%	.
Cc1cc(C(=O)N(C)Cc2ccc(Br)cc2)no1	-2%	-2%	-4%	3%	-9%	0%
Cc1cc(C)nc(NC(=O)c2cc(-c3ccc4c(c3)OCO4)nc3ccccc23)c1	-9%	-2%	18µM*	?	.	-3%
Cn1c(O)c(/C=N/NC(=O)c2cc3ccccc3cc2O)c2ccccc21	?	?	?	17µM*	.	3.5µM*
CC(=O)c1cccc(NC(=S)NC(=O)c2ccccc2C)c1	0%	-6%	1%	?	.	-5%
O=C(NCCc1ccc(Cl)cc1)c1ccc2nc(Cc3ccccc3)oc2c1	.	.	.	-2%	.	.
O=C(CCCCCn1c(=O)[nH]c2ccccc2c1=O)NCCCN1CCN(c2ccccc2F)CC1	-13%	-3%	23µM*	1%	-71%	-4%
C#CCNC(=O)C1=C[C@@H](c2ccc(C(F)(F)F)cc2)C[C@@H](OCCCCO)O1	7%	-2%	-3%	?	.	-2%
COc1cccc(CNc2nc3ccccc3n2C)c1O	9.2µM*	1µM*	?	9.5µM*	.	1.8µM*
CC(=O)Nc1ccc(N=Nc2c(C)[nH]n(C(N)=S)c2=O)cc1	?	29%	?	15µM*	43%	?
CCCCCn1c(Sc2nc3ccccc3s2)nc2c1c(=O)[nH]c(=O)n2C	-14%	3%	21µM*	2%	-48%	-5%
COc1ccccc1N1CN(Cc2ccccc2)CNC1=S	0%	1%	9%	1%	.	-4%
COc1ccc(/C=N/n2cnnc2SCc2ccc(OC)cc2)cc1	1%	4%	1%	13µM*	-5%	-2%
